Reference: PMC5700166

Tests used:
Experiment in all cases: protein-binding microarray (PBM); PBM: ~300 nM protein, 6 mM HEPES pH 7.8, 80 mM KCl, 0.5 mM EDTA, 0.5 mM EGTA, 6% glycerol, 35 ng/ul poly-dIdC, 1% milk, 1 h, room temperature; Ap Aiptasia and Nv Nematostella (sea anemones) / Co Capsaspora / Aq Amphimedon (sponge) / Dm Drosophila / Hu human; RHD is the Rel homology domain; high values mean tight binding
Conditions in all cases: dsDNA, one strand shown
[1] = molecular target: T1, GST-Ap-NF-kB RHD (Exaiptasia pallida (Aiptasia), UniProt A0A913YAJ5 2-422)
T1 sequence: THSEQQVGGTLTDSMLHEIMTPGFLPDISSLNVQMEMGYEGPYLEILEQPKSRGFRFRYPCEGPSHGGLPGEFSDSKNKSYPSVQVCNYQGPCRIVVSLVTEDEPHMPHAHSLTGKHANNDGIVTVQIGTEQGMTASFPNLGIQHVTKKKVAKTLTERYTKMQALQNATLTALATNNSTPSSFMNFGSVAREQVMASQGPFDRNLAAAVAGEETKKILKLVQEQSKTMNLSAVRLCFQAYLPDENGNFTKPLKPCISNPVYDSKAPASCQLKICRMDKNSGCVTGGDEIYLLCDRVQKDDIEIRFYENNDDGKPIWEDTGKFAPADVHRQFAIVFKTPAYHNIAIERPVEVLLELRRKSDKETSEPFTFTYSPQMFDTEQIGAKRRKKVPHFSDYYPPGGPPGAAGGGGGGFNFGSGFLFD

[2] = molecular target: T2, GST-Nv-NF-kB (Cys allele) (Nematostella vectensis, UniProt E5G601 2-411)
T2 sequence: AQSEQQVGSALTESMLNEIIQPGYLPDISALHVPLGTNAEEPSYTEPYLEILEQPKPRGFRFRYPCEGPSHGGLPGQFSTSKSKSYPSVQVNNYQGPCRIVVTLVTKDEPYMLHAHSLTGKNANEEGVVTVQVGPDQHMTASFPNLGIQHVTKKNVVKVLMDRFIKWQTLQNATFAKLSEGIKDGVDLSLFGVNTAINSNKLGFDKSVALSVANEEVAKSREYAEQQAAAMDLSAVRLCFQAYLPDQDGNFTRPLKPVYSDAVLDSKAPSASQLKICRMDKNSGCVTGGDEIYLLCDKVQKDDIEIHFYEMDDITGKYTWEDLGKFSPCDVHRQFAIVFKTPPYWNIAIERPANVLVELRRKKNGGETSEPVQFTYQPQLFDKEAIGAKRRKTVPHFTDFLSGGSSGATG

[3] = molecular target: T3, GST-Co-NF-kB (Capsaspora owczarzaki, UniProt F1ARL5 200-546)
T3 sequence: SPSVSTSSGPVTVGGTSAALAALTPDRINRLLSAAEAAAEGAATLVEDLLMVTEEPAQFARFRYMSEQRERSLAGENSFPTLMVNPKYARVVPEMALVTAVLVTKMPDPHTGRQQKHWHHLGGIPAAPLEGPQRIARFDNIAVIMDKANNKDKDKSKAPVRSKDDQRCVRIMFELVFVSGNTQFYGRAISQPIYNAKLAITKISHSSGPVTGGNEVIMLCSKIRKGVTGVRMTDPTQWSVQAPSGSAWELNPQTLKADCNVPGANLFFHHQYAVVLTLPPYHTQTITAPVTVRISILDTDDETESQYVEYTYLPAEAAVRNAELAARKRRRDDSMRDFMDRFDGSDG

[4] = molecular target: T4, GST-Dm-Relish (Drosophila melanogaster, UniProt Q94527 99-473)
T4 sequence: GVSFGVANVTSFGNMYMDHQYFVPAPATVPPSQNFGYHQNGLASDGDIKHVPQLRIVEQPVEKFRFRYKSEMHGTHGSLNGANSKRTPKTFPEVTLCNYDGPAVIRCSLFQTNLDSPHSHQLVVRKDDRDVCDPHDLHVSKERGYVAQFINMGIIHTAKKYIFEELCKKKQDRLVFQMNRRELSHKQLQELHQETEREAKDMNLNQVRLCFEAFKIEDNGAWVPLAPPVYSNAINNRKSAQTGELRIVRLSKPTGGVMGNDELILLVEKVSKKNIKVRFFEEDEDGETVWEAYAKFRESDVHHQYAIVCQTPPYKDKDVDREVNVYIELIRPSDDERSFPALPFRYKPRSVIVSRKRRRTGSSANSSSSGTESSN

[5] = molecular target: T5, GST-Aq-NF-kB (Amphimedon queenslandica, UniProt A9Y5G7 2-389)
T5 sequence: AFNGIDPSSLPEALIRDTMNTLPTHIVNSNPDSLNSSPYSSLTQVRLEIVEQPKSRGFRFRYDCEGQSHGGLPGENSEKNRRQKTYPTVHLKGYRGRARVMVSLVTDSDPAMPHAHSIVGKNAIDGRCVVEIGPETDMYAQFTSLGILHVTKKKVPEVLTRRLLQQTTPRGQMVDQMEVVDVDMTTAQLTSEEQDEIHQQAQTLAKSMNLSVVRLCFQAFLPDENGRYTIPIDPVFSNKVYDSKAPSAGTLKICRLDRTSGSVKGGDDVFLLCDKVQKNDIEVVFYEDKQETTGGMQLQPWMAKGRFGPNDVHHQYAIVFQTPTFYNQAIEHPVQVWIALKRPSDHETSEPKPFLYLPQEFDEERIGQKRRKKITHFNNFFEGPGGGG

“CCGATTAACATCAGGGGACTATATGATGTTAATCGGGTCTTGATTCGCTTGACGCTGCTG” showed a binding signal [1] of 5.4 z-score, a binding signal [2] of 4.97 z-score and a binding signal [3] of 2.59 z-score. It also gave a binding signal [4] of 2.85 z-score and a binding signal [5] of 4.61 z-score.

Sequence “CCGATTAACATCAGGAAATCCCATGATGTTAATCGGGTCTTGATTCGCTTGACGCTGCTG” has a binding signal [1] of 4.15 z-score, a binding signal [2] of 3.68 z-score and a binding signal [3] of 1.17 z-score. It also gave a binding signal [4] of 8.1 z-score and a binding signal [5] of 5.09 z-score.

“CCGATTAACATCAATCACCCCCATGATGTTAATCGGGTCTTGATTCGCTTGACGCTGCTG” showed a binding signal [1] of 4.03 z-score, a binding signal [2] of 2.63 z-score and a binding signal [3] of 4.35 z-score. The binding signal [4] was 1.86 z-score and the binding signal [5] was 3.32 z-score.

For “CCGATTAACATCAGGCCATCCCCTGATGTTAATCGGGTCTTGATTCGCTTGACGCTGCTG”, the binding signal [1] was 3.87 z-score, the binding signal [2] was 4.02 z-score and the binding signal [3] was 1.22 z-score. It also gave a binding signal [4] of 7.89 z-score and a binding signal [5] of 5.6 z-score.

In the case of “CCGATTAACATCAGGGCGTCCCCTGATGTTAATCGGGTCTTGATTCGCTTGACGCTGCTG”, the binding signal [1] is reported as 6.5 z-score, the binding signal [2] is reported as 5.76 z-score and the binding signal [3] is reported as 2.03 z-score. For the same sequence, the binding signal [4] was 8.13 z-score and the binding signal [5] was 7.89 z-score.

“CCGATTAACATCAGGACTCTCCCTGATGTTAATCGGGTCTTGATTCGCTTGACGCTGCTG” was tested, and the binding signal [1] was 3.59 z-score, the binding signal [2] was 5.02 z-score and the binding signal [3] was 1.1 z-score. It also gave a binding signal [4] of 2.07 z-score and a binding signal [5] of 7.56 z-score.

“CCGATTAACATCAAACAATTCCCTGATGTTAATCGGGTCTTGATTCGCTTGACGCTGCTG” gave a binding signal [1] of 3.25 z-score, a binding signal [2] of 5.26 z-score and a binding signal [3] of 3.45 z-score. For the same sequence, the binding signal [4] was 1.6 z-score and the binding signal [5] was 4.85 z-score.

Work on “CCGATTAACATCAGATACCCCCCTGATGTTAATCGGGTCTTGATTCGCTTGACGCTGCTG” yielded a binding signal [1] of 6.55 z-score, a binding signal [2] of 4.3 z-score and a binding signal [3] of 4.8 z-score. For the same sequence, the binding signal [4] was 3.94 z-score and the binding signal [5] was 4.46 z-score.
